Assay results as given in PubChem BioAssay AID588511 (Johns Hopkins Ion Channel Center, 2011).
About 3,600 (1.2%) of roughly 310,000 compounds were called active.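 Rule for the calls: active = ratio plate-corrected score three or more library SD toward inhibition, starting fluorescence score within five deviations; inactive = the rest.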 The entries come from a sample that favours actives as a whole.

These molecules were tested against Anoctamin-1 (Mus musculus) (UniProt Q8BHY3) (assay: TMEM16A chloride channel inhibitors, primary screen, cell-based, HTS (AID 588511;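 for normalized B-score (activity score, 25-100; higher = stronger inhibition): score derived from kinetic fluorescence span divided by baseline fluorescence per well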)). Settings: HEK293 TMEM16A/YFP iodide influx fluorescence, ionomycin; at 10 µM.
Anoctamin-1 (Mus musculus), sequence (Q8BHY3 whole entry, looked up): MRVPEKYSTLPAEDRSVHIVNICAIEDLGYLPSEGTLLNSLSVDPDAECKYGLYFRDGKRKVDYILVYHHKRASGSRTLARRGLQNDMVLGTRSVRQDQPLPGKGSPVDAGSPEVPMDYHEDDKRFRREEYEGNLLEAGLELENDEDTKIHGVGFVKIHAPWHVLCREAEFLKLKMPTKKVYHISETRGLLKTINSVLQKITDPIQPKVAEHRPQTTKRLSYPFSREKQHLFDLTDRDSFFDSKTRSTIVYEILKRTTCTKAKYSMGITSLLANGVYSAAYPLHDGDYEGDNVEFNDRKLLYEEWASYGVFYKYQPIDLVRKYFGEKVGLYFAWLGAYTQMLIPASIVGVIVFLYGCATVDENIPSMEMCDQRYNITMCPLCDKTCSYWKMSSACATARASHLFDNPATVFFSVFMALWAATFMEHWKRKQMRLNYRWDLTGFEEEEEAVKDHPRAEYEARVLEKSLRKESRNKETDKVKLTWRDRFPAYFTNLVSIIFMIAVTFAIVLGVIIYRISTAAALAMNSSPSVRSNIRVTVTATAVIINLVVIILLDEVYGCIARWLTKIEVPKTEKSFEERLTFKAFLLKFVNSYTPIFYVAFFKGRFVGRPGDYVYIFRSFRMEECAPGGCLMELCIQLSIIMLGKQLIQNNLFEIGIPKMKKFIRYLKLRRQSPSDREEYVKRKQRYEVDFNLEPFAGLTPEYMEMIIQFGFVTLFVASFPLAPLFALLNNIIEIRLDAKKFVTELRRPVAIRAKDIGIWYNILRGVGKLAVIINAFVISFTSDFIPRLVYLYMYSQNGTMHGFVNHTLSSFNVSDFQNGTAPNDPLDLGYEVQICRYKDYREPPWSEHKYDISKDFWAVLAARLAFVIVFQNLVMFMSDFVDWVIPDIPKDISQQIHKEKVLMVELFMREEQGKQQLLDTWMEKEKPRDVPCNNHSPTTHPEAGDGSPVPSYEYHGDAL

Row | SMILES | normalized B-score (activity score, 25-100; higher = stronger inhibition)
1 | C[C@H]1CCC(=O)N([C@H](CSc2ccccc2)Cc2ccccc2)CC1 | 25 (active)
2 | CCn1c(SCc2ccccc2)nc2c(c1=O)SCC2 | inactive
3 | CCNC(=O)CSc1nc(-c2ccccc2)cs1 | inactive
4 | O=C(Nc1ccccc1)c1ccc2c(c1)OCCCO2 | inactive
5 | CCC(C)(C)c1ccc(OCC(=O)N(C)C)c(C(C)(C)CC)c1 | 100 (active)
6 | Fc1cc(F)c2nc(Nc3nc4c(F)cccc4s3)sc2c1 | 100 (active)
7 | Cc1cc(-c2ccc(C)c(S(=O)(=O)Nc3ccc(S(N)(=O)=O)cc3)c2)on1 | inactive
8 | CCN(CC)CC(=O)c1c[nH]c2ccc(OC)cc12 | inactive
9 | CC(C)Nc1nnc(SCC(=O)/C=C2\N(C)c3ccccc3C2(C)C)s1 | inactive
10 | CN(CC(=O)NCCc1ccccc1)S(=O)(=O)c1cnc[nH]1 | inactive
11 | COc1ccc(CN2CN(C3CCCC3)CSC2=S)cc1 | inactive
12 | CCOC(=O)C1Nc2ccc(C(F)(F)F)cc2C2C=CCC12 (stereo not given) | inactive
13 | N#Cc1c(-c2ccccc2)nc(SCc2ccc([N+](=O)[O-])cc2)[nH]c1=O | inactive
14 | O=C(N/N=C/c1cccc2cccnc12)[C@H]1C[C@@H]1c1ccccc1 | inactive
15 | CCN1CCN(C(=O)C2CCN(S(=O)(=O)c3cc(Cl)ccc3Cl)CC2)CC1 | inactive
16 | O=C(O)Cc1csc(NC(=O)CSc2nnnn2-c2ccc(O)cc2)n1 | inactive
17 | O=C(O)c1ccc(Cn2c(=S)[nH]c3cc(Cl)ccc3c2=O)cc1 | inactive
18 | Cn1c(CN2CCOCC2)nc2cc(NC(=O)c3ccc(Cl)cc3)ccc21 | 100 (active)
19 | O=C(Nc1ccnn1C1CCN(C/C=C/c2ccc(F)cc2)CC1)C1CCCC1 | inactive
20 | COc1ccc(-n2ncc3c2CC(C)(C)CC3NC(=O)CCc2c(C)nn(C)c2C)cc1 (stereo not given) | inactive
21 | O=C1c2ccccc2C(Nc2ccc3c(c2)OCCO3)N1Cc1ccco1 (stereo not given) | 100 (active)
22 | CC(C)Oc1ccc(/C=C(\NC(=O)/C=C/c2ccco2)C(=O)NCCc2nc3ccccc3[nH]2)cc1 | inactive
23 | COC(C[C@@H](O)C[C@@H](O)[C@H](C)OCc1ccccc1)OC | inactive
24 | Cc1nc2c(ncn2-c2ccccc2)c(=O)n1NC(=O)CN1CCCC1 | inactive
25 | O=C(NCc1ccc2c(c1)OCO2)c1cc(F)c(F)cc1Cl | inactive
26 | CC(=O)c1cccc(NC(=O)N2CCCC2C(=O)NCCC(C)C)c1 (stereo not given) | 25 (active)
27 | O=C(OCC1O[C@@H](OC(=O)c2cc(O)c(O)c(O)c2)[C@@H](OC(=O)c2cc(O)c(O)c(O)c2)[C@@H](OC(=O)c2cc(O)c(O)c(O)c2)[C@@H]1OC(=O)c1cc(O)c(O)c(O)c1)c1cc(O)c(O)c(O)c1 (stereo not given in full) | inactive
28 | COc1cc(OC)c(S(=O)(=O)Nc2ccccc2C(=O)O)cc1S(=O)(=O)Nc1ccccc1C(=O)O | inactive
29 | Cc1noc(C)c1COC(=O)c1cc2ccccc2cc1O | 25 (active)
30 | COc1ccc(-c2csc(NC(=O)COC(=O)c3ccc(Br)o3)n2)cc1 | inactive
